The whole screen tested about 63,000 compounds, of which about 1,100 (1.7%) were called active.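 Rule for the calls: active = compounds whose percent cytotoxicity in the single-dose primary screen, scaled between solvent and toxic-drug controls, exceeds 50; inactive = the rest.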 The sample as a whole holds a higher share of actives than the screen did. Measured potencies and affinities stand elsewhere.
Assay: viability loss of HPDE-C7K cells – cell-based, fluorescence, HTS, primary screen (AID 431);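 note: 0% = DMSO solvent wells and 100% = doxorubicin-treated wells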
Details: HPDE-C7K KRASV12 cells, Alamar Blue viability, 48 h; at 10 µM; stronger effect = higher value

Structure (SMILES)	cytotoxicity
Cc1cccc(Nc2ccccc2C(=O)O)c1C	6% (inactive)
CCc1nc(NCC2CCCO2)c2oc3ccccc3c2n1 (stereo not drawn)	-29.3% (inactive)
CC1CCCCN1S(=O)(=O)c1ccc(NC(=O)c2cccs2)cc1 (stereo not drawn)	57.2% (active)
CCc1nc(NC2CCCCC2)c(C#N)c2c1COC(C)(C)C2	62% (active)
Cc1nn2c(-c3ccc(Cl)cc3Cl)nnc2s1	-0.2% (inactive)
Oc1ccc(CN2CCCc3ccccc32)c2cccnc12	36.7% (inactive)
CC1=C(C(=O)Nc2ccccc2)C(c2ccco2)C(C#N)=C(SCC(=O)OC(C)C)N1 (stereo not drawn)	49.2% (inactive)
COc1cc(C2CC(=O)c3cnc(N4CCN(Cc5ccccc5)CC4)nc3C2)cc(OC)c1OC (stereo not drawn)	50.1% (active)
CCC(C)[C@H](NC(=O)NCc1cccs1)C(=O)OC (stereo partly drawn)	7.9% (inactive)
O=C(Nc1ccc2c(c1)OCCO2)c1ccc(Br)c(S(=O)(=O)N2CCOCC2)c1	-7.9% (inactive)
COc1cc2c3c(c1)C1(C(=O)N3C(C)(C)C=C2C)C(C#N)=C(N)Oc2cc(O)ccc21 (stereo not drawn)	-21.4% (inactive)
CCOc1ccc(C(=O)N2CCN=C2SC)cc1OCC	-3.5% (inactive)
CC1Oc2ccccc2N(Cc2ccccc2F)C1=O (stereo not drawn)	3.3% (inactive)
COc1ccc(C(=O)Nc2nnc(-c3ccccc3)o2)cc1OC	-0.9% (inactive)
COc1cccc(C2=CC(c3cccc(OC)c3OC(F)F)n3nnnc3N2)c1 (stereo not drawn)	-13.8% (inactive)
O=C(NCC1CCCO1)c1cc2n(n1)C(C(F)(F)F)CC(c1ccc(Br)cc1)N2 (stereo not drawn)	6.4% (inactive)
COc1ccccc1N1CCN(CC(=O)Nc2c(C)n[nH]c2C)CC1	0.8% (inactive)
O=C(C1=C(O)C(=O)N(CCN2CCOCC2)C1c1ccccc1)c1cccs1 (stereo not drawn)	-12.1% (inactive)
CCN(CC)CCN1C(=O)C(O)=C(C(=O)c2sc(C)nc2C)C1c1cccnc1 (stereo not drawn)	-8.8% (inactive)
COc1ccc(-c2cc(C(=O)Nc3ccccc3SC)no2)cc1OC	1.4% (inactive)
CCCC(c1nnnn1CC1CCCO1)N1CCN(c2cc(Cl)ccc2C)CC1 (stereo not drawn)	61.1% (active)
Cc1ccc(NC(=O)CSc2nnc(-c3ccco3)c(-c3ccco3)n2)cc1	90.7% (active)
Cn1c(=O)c2ccccc2n(Cc2ccccc2F)c1=O	2.5% (inactive)
O=C(CN1CCN(Cc2ccccc2Cl)C1=O)N1CCCCCC1	-10.9% (inactive)
O=C(CSC1=NCCS1)NC1CCCCC1	3.6% (inactive)

Structure (SMILES)	cytotoxicity
N=c1n(CCN2CCCC2)c2ccccc2n1CC(O)c1ccco1 (stereo not drawn)	-3.9% (inactive)
Cn1c(NCCCN2CCOCC2)nc2c1c(=O)n(Cc1ccc(Cl)cc1)c(=O)n2C	28.8% (inactive)
CCOC(=O)c1[nH]c2ccc(C)cc2c1N=CN(CC)CC	4.8% (inactive)
CCc1c(C)nc(Nc2nc(C)c3cc(OC)ccc3n2)[nH]c1=O	49.1% (inactive)
O=C(CSc1ncnc2sc3c(c12)CCCCC3)NCc1ccco1	1.1% (inactive)
O=C(Nc1ncc(Cc2ccccc2)s1)c1cccs1	4.6% (inactive)
CCCC(=O)Nc1nnc(-c2ccc(Cl)s2)o1	-1.5% (inactive)
O=C(NCC1CCCO1)C1C2C=CC3(CN(Cc4cccs4)C(=O)C13)O2 (stereo not drawn)	-19.1% (inactive)
COc1cccc(OCc2nc3ncc(Br)cc3[nH]2)c1	64.8% (active)
COc1cc(C2C(C#N)=C(C)NC3=C2C(=O)CC(C)(C)C3)ccc1O (stereo not drawn)	-10.6% (inactive)
CCCCc1n[nH]c2c1C(=O)CC(C)(C)C2	1.2% (inactive)
O=S(=O)(Nc1ccc2c(c1)nc1n2CCN(Cc2ccccc2)C1)c1ccc(Cl)cc1	51.1% (active)
CCCNc1cc(=O)n(C)c(=O)n1C	9.9% (inactive)
C=CCSC1=N/C(=C\C=C\c2ccco2)C(=O)S1	33.1% (inactive)
CCC1CCCCN1S(=O)(=O)c1ccc(C(=O)Nc2nnc(-c3ccccc3Cl)o2)cc1 (stereo not drawn)	76.1% (active)
COc1cccc(-c2cnc(NCc3cc(Cl)ccc3O)n2C)c1	-7.2% (inactive)
CCOC(=O)c1ccccc1NC(=O)CN1CCC(n2nnc3cc(F)ccc32)CC1	15.3% (inactive)
CS(=O)(=O)c1ccc2nc(NC(=O)CC3CCCC3)sc2c1	-9% (inactive)
C=CCn1c(SCc2csc(C)n2)nc2sc3c(c2c1=O)CCCCC3	2.5% (inactive)
Oc1ccc(Nc2nc(N3CCCC3)c3ccccc3n2)cc1	94.4% (active)
CC(Oc1ccc(Cl)cc1Cl)c1nc(-c2ccc(NC(=O)c3cccnc3)cc2)no1 (stereo not drawn)	59.3% (active)
O=C(CSc1nnnn1C1CCCCC1)NCCc1ccccc1	4.8% (inactive)
COc1ccc(N2CC(O)=C(c3nc4ccccc4s3)C2=N)cc1	9.4% (inactive)
Cc1cc(C)cc(NC(=O)CSc2nc3c(c(=O)n2C)SC(C)C3)c1 (stereo not drawn)	-5.2% (inactive)
CCc1nc(N2CCCC2)c(C#N)c2c1CCCC2	-11.1% (inactive)

Structure (SMILES)	cytotoxicity
CC(=O)C(C(C)=O)c1c(Cl)c(O)c(O)c2c(C(=O)c3ccccc3)coc12	76.1% (active)
CSC1=C(C#N)C2(CCCC2)C(C#N)=C(N)N1	30.6% (inactive)
Cc1cc(C)nc(/N=C2\NC(=O)CC(C(=O)O)N2c2ccc(Oc3ccccc3)cc2)n1 (stereo not drawn)	3.8% (inactive)
Cc1noc(C)c1S(=O)(=O)Nc1ccc(C(=O)N2CCN(c3ccc(Cl)cc3)CC2)cc1	-5.4% (inactive)
CC(C)Oc1ccccc1C1CC(=O)Nc2cc3c(cc21)OCO3 (stereo not drawn)	42.7% (inactive)
O=c1oc2ccc3ccccc3c2cc1-c1nnc(-c2ccccc2)o1	-4.9% (inactive)
CCOc1ccc2c(c1)N(C(=O)CN1C(=O)CCC1=O)C(C)(C)C=C2C	-12.2% (inactive)
CC(C)Cn1c(SCC(=O)NC2CCCc3ccccc32)nc(O)cc1=O (stereo not drawn)	-9.4% (inactive)
CC(C)c1ccc2oc(-c3cc(N)ccc3O)nc2c1	51.5% (active)
CCN(CC)S(=O)(=O)c1ccc2oc(C(=O)N3CCCCCC3)c(C)c2c1	7.8% (inactive)
O=S(=O)(c1ccc(C2CCCCC2)cc1)N1CCN(c2ncccn2)CC1	0.7% (inactive)
O=C(Nc1ccc2oc(-c3ccccc3F)nc2c1)c1cncc(Br)c1	14.2% (inactive)
CCN1CCN(CC(=O)n2c3c(c4ccccc42)CC(C)CC3)CC1 (stereo not drawn)	16.2% (inactive)
CCCCn1c(=N)n(CC(O)COc2cccc(C)c2)c2ccccc21 (stereo not drawn)	50.9% (active)
CCOC(=O)CC1=C(C(=O)OCC)C(c2ccc(OC)c(OC)c2)C(C#N)=C(N)O1 (stereo not drawn)	5.7% (inactive)
O=C(Nc1ncc(Cc2ccccc2)s1)C1CCCO1 (stereo not drawn)	6.8% (inactive)
Cc1n[nH]c(C)c1S(=O)(=O)N1CCN(C(=O)c2ccco2)CC1	4% (inactive)
CCOc1ccccc1NC(=O)N1CCCC1C(=O)Nc1ccc(NC(C)=O)cc1 (stereo not drawn)	-3.3% (inactive)
COc1ccccc1NC(=O)N1CCN(c2ccccc2F)CC1	8% (inactive)
CN1CCN(C2=Nc3ccccc3Oc3ccc(Cl)cc32)CC1	-3.2% (inactive)
C=CCn1cnc2c(c1=O)c1nc3ccccc3nc1n2-c1ccc(Cl)cc1	0.8% (inactive)
O=C(Nc1nnc(-c2ccccc2Cl)o1)c1ccc(S(=O)(=O)N2CCCCCC2)cc1	43.8% (inactive)
O=C(CN(Cc1ccco1)C(=O)CNS(=O)(=O)c1ccccc1)NCc1ccc(F)cc1	2.2% (inactive)
O=C1CC(O)(C(F)F)Oc2ccc3ccccc3c21 (stereo not drawn)	-1.2% (inactive)
Cc1ccc(C)c(OCC(=O)Nc2nonc2NC(=O)COc2cc(C)ccc2C)c1	74.3% (active)

Structure (SMILES)	cytotoxicity
O=C(COc1ccc2c(c1)OCO2)Nc1ccc2c(c1)oc1ccccc12	2.3% (inactive)
Clc1ccc(OCc2nc(-c3ccccn3)n[nH]2)cc1	47.8% (inactive)
C/C=C/Cn1c(SCc2ccc(Cl)cc2)nc2c1c(=O)[nH]c(=O)n2C	8.2% (inactive)
O=C(Nc1ccc(OC(=O)c2ccco2)cc1)c1ccco1	-0.1% (inactive)
O=c1[nH]c(NCCCO)nc2c1C1(CCCC1)Cc1ccccc1-2	26.4% (inactive)
CCc1nnc(NC(=O)c2cccc(OC)c2)s1	9.1% (inactive)
CC(=O)N1C(=O)C2(Nc3ccccc3N2)c2ccccc21	2.8% (inactive)
CC1=C(C)C(=O)NC(Nc2nc(C)c3cc(C)cc(C)c3n2)N1 (stereo not drawn)	90.8% (active)
CS(=O)(=O)NCCCc1ccccc1	-3.7% (inactive)
CCOc1cc(N2CCOCC2)c(OCC)cc1NC(=O)Cc1ccc(OC)c(OC)c1	-1.4% (inactive)
Cc1n[nH]c(C)c1S(=O)(=O)N1CCCC(C(=O)NC2CCCCC2)C1 (stereo not drawn)	-3.4% (inactive)
O=c1c2ccccc2nnn1CSc1nc2cc(Cl)ccc2c(=O)n1Cc1ccco1	6.2% (inactive)
COc1ccc(C)cc1N(CC(=O)NC1CCCC1)C(=O)CCC(=O)Nc1cc(C)on1	-5.7% (inactive)
COc1ccc(Nc2cc(=O)n(C3CCCCC3)c(=O)[nH]2)c(OC)c1	-8.6% (inactive)
Cc1ccc(NC(=O)CSC2=C(C#N)C(c3ccco3)C3=C(CC(C)(C)CC3=O)N2)cc1 (stereo not drawn)	54.3% (active)
COc1ccccc1CNc1ncnc2nc[nH]c12	4.5% (inactive)
CCN(CC)c1ccc(NC(=O)c2cc(OC)cc(OC)c2)c(C)c1	59.9% (active)
Cc1cccn2c(=O)c(C=Nc3ccccc3)c(NCc3ccco3)nc12	-13.4% (inactive)
Cc1ccc(NC(=O)c2oc3ccccc3c2NC(=O)c2ccc3c(c2)OCO3)cc1	-7.7% (inactive)
CCOC(=O)N1CCC(NC(=O)C2=C(C)C(=O)OC23CCC(C)CC3)CC1 (stereo not drawn)	-10.3% (inactive)
COC(=O)c1ccc(CSc2nc3scc(-c4cccs4)c3c(=O)[nH]2)o1	50.4% (active)
O=c1c2c3nc4ccccc4nc3n(-c3cccc(F)c3)c2ncn1Cc1ccc2c(c1)OCO2	7.3% (inactive)
COC(=O)C1=C(C)n2cnnc2NC1c1ccc(Cl)cc1 (stereo not drawn)	6.1% (inactive)
